# Results filed as inconclusive are left out. Entries that show only a call come without a potency. Values without a mark were called inactive. The source made the active and inactive calls. Calls come from the whole dose curve; as a rule, active = well fitted curve in the direction sought with a large enough effect in the repeat runs; inconclusive = weak or mixed curves; inactive = no such curve, though single readings can be large; an effect the other way counts as inactive or inconclusive.
# Tests used:
# [1] = target: Cytochrome P450 2C19 (Homo sapiens) (UniProt P33261); assay: Cytochrome P450 Family 2 Subfamily C Member 19 (CYP2C19) small molecule antagonists: luciferase reporter qHTS assay (AID 1671197); note: nearly all actives have a fitted effect of over 65% in size; note: potency is the fitted concentration of half-maximal effect; for activity change, negative = inhibition: series mostly up to about 120 µM
# Chain of Cytochrome P450 2C19 (Homo sapiens) (P33261 whole entry, looked up): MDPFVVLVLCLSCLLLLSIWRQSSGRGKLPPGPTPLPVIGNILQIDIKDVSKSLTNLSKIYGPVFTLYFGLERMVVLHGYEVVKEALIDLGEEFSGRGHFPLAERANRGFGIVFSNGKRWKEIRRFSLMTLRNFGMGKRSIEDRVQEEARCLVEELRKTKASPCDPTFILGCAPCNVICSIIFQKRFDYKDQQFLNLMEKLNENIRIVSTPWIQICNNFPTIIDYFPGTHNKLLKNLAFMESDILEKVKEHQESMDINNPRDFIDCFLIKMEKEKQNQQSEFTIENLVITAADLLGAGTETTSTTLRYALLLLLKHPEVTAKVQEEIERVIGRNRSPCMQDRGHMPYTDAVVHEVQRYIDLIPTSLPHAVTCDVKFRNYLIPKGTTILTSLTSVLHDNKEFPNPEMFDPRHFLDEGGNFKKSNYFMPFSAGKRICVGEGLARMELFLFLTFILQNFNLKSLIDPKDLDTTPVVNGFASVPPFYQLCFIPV
# Summary of the method: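 CYP2C19 P450-Glo, 1536-well qHTS. Cpd + enzyme/proluciferin substrate 10 min RT; + NADPH regen, 37C 1 h; stop with luciferin detection reagent, 20 min RT, luminescence (RLU). Pos ctrl ketoconazole.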
# [2] = target: Cytochrome P450 2C9 (Homo sapiens) (UniProt P11712); assay: Cytochrome P450 Family 2 Subfamily C Member 9 (CYP2C9) small molecule antagonists: luciferase reporter qHTS assay (AID 1671198); note: nearly all actives have a fitted effect of over 50% in size; note: potency is the fitted concentration of half-maximal effect; for activity change, negative = inhibition: series mostly up to about 120 µM
# Chain of Cytochrome P450 2C9 (Homo sapiens) (P11712 whole entry, looked up): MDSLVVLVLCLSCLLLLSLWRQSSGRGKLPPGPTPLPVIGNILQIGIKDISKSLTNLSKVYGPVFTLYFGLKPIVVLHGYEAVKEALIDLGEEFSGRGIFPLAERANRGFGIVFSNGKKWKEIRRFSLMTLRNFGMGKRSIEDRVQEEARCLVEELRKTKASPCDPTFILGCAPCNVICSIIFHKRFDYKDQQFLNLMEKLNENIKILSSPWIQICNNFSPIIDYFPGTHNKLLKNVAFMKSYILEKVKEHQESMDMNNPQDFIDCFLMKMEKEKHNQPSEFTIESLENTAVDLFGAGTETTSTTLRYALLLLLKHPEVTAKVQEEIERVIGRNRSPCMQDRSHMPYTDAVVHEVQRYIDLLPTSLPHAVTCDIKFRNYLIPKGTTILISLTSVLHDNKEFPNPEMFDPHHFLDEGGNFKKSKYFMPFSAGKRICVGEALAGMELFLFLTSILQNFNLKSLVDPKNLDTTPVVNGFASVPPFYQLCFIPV
# Summary of the method: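 CYP2C9 activity was measured with a P450-Glo proluciferin substrate. Enzyme–substrate mix was held with compound for 10 min at room temperature, then NADPH regeneration solution was added for 1 h at 37C. Luciferin product was read as luminescence.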
# [3] = target: Cytochrome P450 1A2 (Homo sapiens) (UniProt P05177); assay: Cytochrome P450 Family 1 Subfamily A Member 2 (CYP1A2) small molecule antagonists: luciferase reporter qHTS assay (AID 1671199); note: nearly all actives have a fitted effect of over 50% in size; note: potency is the fitted concentration of half-maximal effect; for activity change, negative = inhibition: series mostly up to about 120 µM
# Chain of Cytochrome P450 1A2 (Homo sapiens) (P05177 whole entry, looked up): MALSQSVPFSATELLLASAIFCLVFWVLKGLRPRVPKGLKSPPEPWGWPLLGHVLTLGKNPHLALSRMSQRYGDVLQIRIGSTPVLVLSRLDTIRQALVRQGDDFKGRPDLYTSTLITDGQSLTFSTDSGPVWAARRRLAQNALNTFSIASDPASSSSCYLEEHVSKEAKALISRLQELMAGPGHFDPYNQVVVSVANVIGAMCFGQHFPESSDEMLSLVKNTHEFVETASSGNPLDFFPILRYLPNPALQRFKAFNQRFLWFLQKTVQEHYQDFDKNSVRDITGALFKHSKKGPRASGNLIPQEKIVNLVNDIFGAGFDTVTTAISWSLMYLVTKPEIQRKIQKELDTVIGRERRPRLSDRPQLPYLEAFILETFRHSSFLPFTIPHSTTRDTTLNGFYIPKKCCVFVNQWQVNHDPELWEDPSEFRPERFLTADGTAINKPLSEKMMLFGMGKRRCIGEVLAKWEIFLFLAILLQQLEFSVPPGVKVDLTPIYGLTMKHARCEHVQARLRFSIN
# Summary of the method: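 P450-Glo CYP1A2, 1536-well qHTS: enzyme/proluciferin substrate + cpd (DMSO), 10 min RT; NADPH regen, 1 h RT; detection reagent, 20 min; luminescence, RLU.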
# [4] = target: Voltage-gated inwardly rectifying potassium channel KCNH2 (Homo sapiens) (UniProt Q12809); assay: Human Ether-a-go-go-Related Gene (hERG) channel small molecule antagonists: fluorescence cell-based qHTS assay (AID 1671200);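 note: hERG-expressing U2OS cells given a thallium stimulus after FluxOR II dye loading; series mostly up to about 77 µM; nearly all actives have a fitted effect of over 50% in size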
# Chain of Voltage-gated inwardly rectifying potassium channel KCNH2 (Homo sapiens) (Q12809 whole entry, looked up): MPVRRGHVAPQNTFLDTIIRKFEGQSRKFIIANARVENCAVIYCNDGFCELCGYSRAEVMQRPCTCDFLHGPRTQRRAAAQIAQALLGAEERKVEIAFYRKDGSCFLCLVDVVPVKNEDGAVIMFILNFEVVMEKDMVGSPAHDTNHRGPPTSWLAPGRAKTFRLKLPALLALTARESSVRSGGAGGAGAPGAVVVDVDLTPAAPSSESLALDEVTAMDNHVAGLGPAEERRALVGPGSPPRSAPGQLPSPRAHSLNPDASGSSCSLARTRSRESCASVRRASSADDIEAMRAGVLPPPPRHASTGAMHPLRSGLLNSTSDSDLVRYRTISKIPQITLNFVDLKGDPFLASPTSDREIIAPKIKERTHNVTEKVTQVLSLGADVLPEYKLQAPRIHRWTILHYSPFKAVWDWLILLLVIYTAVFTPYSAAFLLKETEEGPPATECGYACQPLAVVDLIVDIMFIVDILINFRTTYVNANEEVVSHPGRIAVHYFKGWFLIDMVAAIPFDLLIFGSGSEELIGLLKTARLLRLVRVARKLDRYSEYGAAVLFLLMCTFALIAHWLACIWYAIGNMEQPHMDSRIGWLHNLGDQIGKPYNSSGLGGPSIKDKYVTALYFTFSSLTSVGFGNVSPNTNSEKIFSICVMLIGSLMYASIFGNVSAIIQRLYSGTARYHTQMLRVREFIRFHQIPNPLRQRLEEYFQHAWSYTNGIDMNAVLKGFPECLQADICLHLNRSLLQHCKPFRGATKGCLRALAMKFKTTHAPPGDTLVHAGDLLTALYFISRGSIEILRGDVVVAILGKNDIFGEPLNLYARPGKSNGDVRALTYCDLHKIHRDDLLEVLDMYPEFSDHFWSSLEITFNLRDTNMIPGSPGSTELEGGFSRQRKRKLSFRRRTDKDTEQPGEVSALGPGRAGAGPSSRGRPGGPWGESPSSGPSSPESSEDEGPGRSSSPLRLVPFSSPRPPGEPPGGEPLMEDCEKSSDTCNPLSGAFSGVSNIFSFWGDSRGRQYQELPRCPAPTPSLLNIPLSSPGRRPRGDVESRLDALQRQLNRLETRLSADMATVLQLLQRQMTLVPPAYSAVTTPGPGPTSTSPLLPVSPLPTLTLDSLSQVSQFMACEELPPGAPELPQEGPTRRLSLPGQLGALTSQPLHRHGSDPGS
# Summary of the method: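 Channel function was assessed by thallium flux. Cells seeded the previous day and kept at 37 C took up FluxOR II dye over 1 h in the dark at room temperature, then sat another 10 min before stimulation.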
# [5] = target: Cytochrome P450 3A4 (Homo sapiens) (UniProt P08684); assay: Cytochrome P450 Family 3 Subfamily A Member 4 (CYP3A4) small molecule antagonists: luciferase reporter qHTS assay (AID 1671201); note: nearly all actives have a fitted effect of over 50% in size; note: potency is the fitted concentration of half-maximal effect; for activity change, negative = inhibition: series mostly up to about 120 µM
# Chain of Cytochrome P450 3A4 (Homo sapiens) (P08684 whole entry, looked up): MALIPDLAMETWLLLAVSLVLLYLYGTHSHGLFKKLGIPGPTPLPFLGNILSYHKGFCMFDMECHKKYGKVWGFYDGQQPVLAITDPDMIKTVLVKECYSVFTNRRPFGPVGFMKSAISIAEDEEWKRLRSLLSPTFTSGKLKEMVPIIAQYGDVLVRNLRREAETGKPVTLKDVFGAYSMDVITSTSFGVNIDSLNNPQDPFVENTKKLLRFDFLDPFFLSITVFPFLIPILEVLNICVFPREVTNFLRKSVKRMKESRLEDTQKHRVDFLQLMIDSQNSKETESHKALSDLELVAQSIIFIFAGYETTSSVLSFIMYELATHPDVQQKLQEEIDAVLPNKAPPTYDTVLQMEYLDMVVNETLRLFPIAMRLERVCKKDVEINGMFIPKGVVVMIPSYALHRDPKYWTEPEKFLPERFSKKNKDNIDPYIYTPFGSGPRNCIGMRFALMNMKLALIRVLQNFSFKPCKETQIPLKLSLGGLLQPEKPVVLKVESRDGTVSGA
# Summary of the method: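 Compounds in DMSO were pin-transferred onto CYP3A4 enzyme-substrate mix and held 10 min at room temperature. NADPH regenerating solution started the reaction for 1 h; luciferin detection reagent stopped it, and luminescence was read after 20 min.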
# [6] = target: Cytochrome P450 2D6 (Homo sapiens) (UniProt P10635); assay: Cytochrome P450 Family 2 Subfamily D Member 6 (CYP2D6) small molecule antagonists: luciferase reporter qHTS assay (AID 1671196); note: nearly all actives have a fitted effect of over 50% in size; note: potency is the fitted concentration of half-maximal effect; for activity change, negative = inhibition: series mostly up to about 120 µM
# Chain of Cytochrome P450 2D6 (Homo sapiens) (P10635 whole entry, looked up): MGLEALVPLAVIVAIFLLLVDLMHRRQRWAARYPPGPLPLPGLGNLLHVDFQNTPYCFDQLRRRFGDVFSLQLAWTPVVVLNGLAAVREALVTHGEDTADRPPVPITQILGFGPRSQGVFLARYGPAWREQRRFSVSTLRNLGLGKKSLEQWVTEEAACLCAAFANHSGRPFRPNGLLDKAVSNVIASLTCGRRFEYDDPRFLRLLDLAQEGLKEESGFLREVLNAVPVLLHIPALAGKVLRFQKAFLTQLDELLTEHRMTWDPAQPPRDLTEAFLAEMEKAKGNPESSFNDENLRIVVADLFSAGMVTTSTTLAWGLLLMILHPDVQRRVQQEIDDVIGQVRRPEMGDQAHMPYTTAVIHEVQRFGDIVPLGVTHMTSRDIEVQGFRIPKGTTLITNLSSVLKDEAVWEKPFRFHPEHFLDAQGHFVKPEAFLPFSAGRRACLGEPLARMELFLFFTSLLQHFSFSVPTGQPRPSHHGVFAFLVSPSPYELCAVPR
# Summary of the method: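 Read-out is luminescence from luciferin formed by CYP2D6 turnover of a proluciferin substrate, recorded as relative luminescence units. Reactions ran 1 h at room temperature after NADPH regeneration solution was added.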
smiles,measurement,setting,value
CO[C@@]1(NC(=O)Cc2cccs2)C(=O)N2C(C(=O)O)=C(COC(N)=O)CS[C@@H]21,Potency,[1],inactive
same,Potency,[2],inactive
same,Potency,[3],inactive
same,Potency,[4],inactive
same,Potency,[5],inactive
CC12CCC(C1)C(C)(C)C2O (stereo not given),Potency,[1],inactive
same,Potency,[2],inactive
same,Potency,[3],inactive
same,Potency,[4],inactive
same,Potency,[5],inactive
O=Cc1ccccc1Cl,Potency,[1],inactive
same,Potency,[2],inactive
same,Potency,[3],inactive
same,Potency,[4],inactive
same,Potency,[5],inactive
NCCOCCN,Potency,[1],71 µM (active)
same,Potency,[2],inactive
same,Potency,[3],17.8 µM (active)
same,Potency,[4],inactive
same,Potency,[5],inactive
C/C(=C1\CCOC(=O)S1)N(C=O)Cc1cnc(C)nc1N,Potency,[6],13.8 µM (active)
same,Potency,[2],inactive
same,Potency,[3],inactive
same,Potency,[4],inactive
same,Potency,[5],15.5 µM (active)
Cc1c(C(=O)c2c[nH]n(C)c2=O)ccc(S(C)(=O)=O)c1C1=NOCC1,Potency,[6],inactive
same,Potency,[2],12.9 µM (active)
same,Potency,[3],14.5 µM (active)
same,Potency,[4],inactive
same,Potency,[5],inactive
NCC1(Cc2noc(=O)[nH]2)CCCCC1,Potency,[6],inactive
same,Potency,[4],inactive
same,Potency,[5],inactive
Cn1c(=O)c2c(ncn2CCO)n(C)c1=O,Potency,[6],inactive
same,Potency,[2],inactive
same,Potency,[4],inactive
same,Potency,[5],inactive
COC(=O)c1ccccc1C(=O)O,Potency,[6],inactive
same,Potency,[3],inactive
same,Potency,[4],inactive
same,Potency,[5],inactive
CCOc1cccc(N)c1,Potency,[1],6.3 µM (active)
same,Potency,[2],7.93 µM (active)
same,Potency,[3],35.4 µM (active)
same,Potency,[4],inactive
same,Potency,[5],2.23 µM (active)
C[C@@H](O)C(=O)O,Potency,[6],inactive
same,Potency,[2],inactive
same,Potency,[3],inactive
same,Potency,[4],inactive
same,Potency,[5],inactive
CN(C)CCN(C)CCO,Potency,[1],inactive
same,Potency,[2],inactive
same,Potency,[3],inactive
same,Potency,[4],inactive
same,Potency,[5],inactive
COP(=O)(O)OP(=O)(O)OC,Potency,[1],inactive
same,Potency,[2],inactive
same,Potency,[3],inactive
same,Potency,[4],inactive
same,Potency,[5],inactive
CC/C=C\CCOC(=O)c1ccccc1O,Potency,[6],inactive
same,Potency,[3],31.7 µM (active)
same,Potency,[5],inactive
CC1=C(O)C(=O)C(C)O1 (stereo not given),Potency,[6],inactive
same,Potency,[2],inactive
same,Potency,[3],28.9 µM (active)
same,Potency,[4],inactive
same,Potency,[5],inactive
CCC(C)C(=O)OCCc1ccccc1 (stereo not given),Potency,[1],inactive
same,Potency,[2],inactive
same,Potency,[3],inactive
same,Potency,[4],inactive
same,Potency,[5],inactive
CC1c2ccccc2CN1NC(=O)c1ccc(Cl)c(S(N)(=O)=O)c1 (stereo not given),Potency,[6],inactive
same,Potency,[3],inactive
same,Potency,[4],inactive
same,Potency,[5],inactive
CCCCCCCCCCCCCCC(=O)NC(CO)CCCCCCCCCCCCCC (stereo not given),Potency,[1],inactive
same,Potency,[2],inactive
same,Potency,[3],63.8 µM (active)
same,Potency,[4],inactive
same,Potency,[5],inactive
OC1OCCOC1O (stereo not given),Potency,[6],inactive
same,Potency,[2],inactive
same,Potency,[3],35.6 µM (active)
same,Potency,[4],inactive
same,Potency,[5],inactive
CN(C)C(C)(C)CO,Potency,[1],inactive
same,Potency,[2],inactive
same,Potency,[3],inactive
same,Potency,[4],inactive
same,Potency,[5],inactive
CC(=O)O[Si](C)(OC(C)=O)OC(C)=O,Potency,[1],inactive
same,Potency,[2],inactive
same,Potency,[3],inactive
same,Potency,[4],inactive
same,Potency,[5],5.15 µM (active)
O=C=NCC1CCCC(CN=C=O)C1 (stereo not given),Potency,[1],71 µM (active)
same,Potency,[2],10 µM (active)
same,Potency,[3],inactive
same,Potency,[4],inactive
same,Potency,[5],2.83 µM (active)
O=Cc1cc2ccccc2o1,Potency,[6],inactive
same,Potency,[2],inactive
same,Potency,[3],31.7 µM (active)
same,Potency,[4],inactive
same,Potency,[5],inactive
COc1nc(N)nc2nc[nH]c12,Potency,[6],10 µM (active)
same,Potency,[2],inactive
same,Potency,[3],17.9 µM (active)
same,Potency,[4],inactive
O=C(CCCl)NCCc1ccccc1,Potency,[1],inactive
same,Potency,[2],inactive
same,Potency,[3],inactive
same,Potency,[4],inactive
same,Potency,[5],inactive
[O]=[Mo](=[O])=[O],"activity change, negative = inhibition",[1],-2.98% [at 23.6 µM]
same,"activity change, negative = inhibition",[2],-0.296% [at 23.6 µM]
same,"activity change, negative = inhibition",[3],2.53% [at 23.6 µM]
same,"activity change, negative = inhibition",[4],-1.28% [at 15.8 µM]
same,"activity change, negative = inhibition",[5],-5.3% [at 23.6 µM]
Cc1ccc(N)cc1S(=O)(=O)O,Potency,[1],79.6 µM (active)
same,Potency,[2],63.3 µM (active)
same,Potency,[3],39.9 µM (active)
same,Potency,[4],inactive
same,Potency,[5],inactive
CCCCCc1cccc(=O)o1,Potency,[6],inactive
same,Potency,[3],35.6 µM (active)
same,Potency,[4],inactive
same,Potency,[5],inactive
CCCCCCCCCOC(=O)c1ccccc1C(=O)OCCCCCCCCC,Potency,[1],39.8 µM (active)
same,Potency,[2],39.8 µM (active)
same,Potency,[3],35.5 µM (active)
same,Potency,[4],inactive
same,Potency,[5],7.95 µM (active)
C[C@H]1[C@@H](c2ccccc2)NC(=O)N1C,Potency,[2],inactive
same,Potency,[4],inactive
same,Potency,[5],inactive
CC(=O)C1C(=O)C=C(C)OC1=O (stereo not given),Potency,[1],inactive
same,Potency,[3],inactive
same,Potency,[4],inactive
same,Potency,[5],inactive
CCC(C)C(C)=O (stereo not given),Potency,[2],inactive
same,Potency,[4],inactive
same,Potency,[5],inactive
CC(=O)O[C@H]1C[C@@H]2CC[C@@]1(C)C2(C)C,Potency,[1],inactive
same,Potency,[2],inactive
same,Potency,[4],inactive
same,Potency,[5],inactive
CCCCCCCCCOC(=O)CCCCC(=O)OCCCCCCC,Potency,[1],inactive
same,Potency,[2],inactive
same,Potency,[4],inactive
same,Potency,[5],inactive
c1ccc2cnccc2c1,Potency,[1],inactive
same,Potency,[2],inactive
same,Potency,[4],inactive
OC1(c2ccc(Cl)cc2)CCNCC1,Potency,[1],3.09 µM (active)
same,Potency,[4],inactive
same,Potency,[5],inactive
O=C(Cl)c1ccccc1[N+](=O)[O-],Potency,[1],72.7 µM (active)
same,Potency,[2],inactive
same,Potency,[4],inactive
same,Potency,[5],inactive
CCCC(=O)OCCC(C)CCC=C(C)C (stereo not given),Potency,[2],20 µM (active)
same,Potency,[3],39.9 µM (active)
same,Potency,[4],inactive
same,Potency,[5],4.48 µM (active)
C=CC/C=C/C,Potency,[1],inactive
same,Potency,[2],inactive
same,Potency,[4],inactive
same,Potency,[5],inactive
Cc1ccccc1C(N)=O,Potency,[2],inactive
same,Potency,[4],inactive
same,Potency,[5],inactive
CC(C)CCOC(=O)c1ccccc1,Potency,[1],inactive
same,Potency,[2],inactive
same,Potency,[4],inactive
same,Potency,[5],inactive
CC(C)CO,Potency,[2],inactive
same,Potency,[3],inactive
O=[N+]([O-])c1c(Cl)cc(Cl)cc1Cl,Potency,[1],inactive
same,Potency,[2],inactive
same,Potency,[3],39.5 µM (active)
same,Potency,[4],inactive
same,Potency,[5],inactive
O=C1OCCO1,Potency,[2],inactive
same,Potency,[3],42.2 µM (active)
same,Potency,[4],inactive
same,Potency,[5],inactive
CC1=C(C(=O)O)N2C(=O)[C@@H](NC(=O)[C@H](N)C3=CCC=CC3)[C@H]2SC1,Potency,[2],inactive
same,Potency,[3],inactive
same,Potency,[4],inactive
same,Potency,[5],inactive
OCC(O)CN1CCN(c2ccccc2)CC1 (stereo not given),Potency,[2],inactive
same,Potency,[3],inactive
same,Potency,[4],inactive
same,Potency,[5],inactive
CC(O)COC(C)(C)C (stereo not given),Potency,[4],inactive
same,Potency,[5],inactive
CC(=O)CCc1ccc(OC(C)=O)cc1,Potency,[3],31.7 µM (active)
same,Potency,[4],inactive
same,Potency,[5],inactive
CC(=O)OC1CCCCC1C(C)(C)C (stereo not given),Potency,[1],inactive
same,Potency,[2],inactive
same,Potency,[3],inactive
same,Potency,[4],inactive
same,Potency,[5],inactive
CC1(C)Cc2cccc(N)c2O1,Potency,[1],17.8 µM (active)
same,Potency,[2],11.2 µM (active)
same,Potency,[4],inactive
same,Potency,[5],7.96 µM (active)
ONc1ccccc1,Potency,[1],88.5 µM (active)
same,Potency,[3],14 µM (active)
same,Potency,[4],inactive
same,Potency,[5],inactive
C=C(C)c1cccc(C(C)(C)N=C=O)c1,Potency,[1],17.8 µM (active)
same,Potency,[2],15.9 µM (active)
same,Potency,[4],inactive
same,Potency,[5],2.83 µM (active)
CCO,Potency,[1],inactive
same,Potency,[2],inactive
same,Potency,[4],inactive
same,Potency,[5],inactive
Nc1nnnn1-c1ccccc1,Potency,[1],inactive
same,Potency,[2],inactive
same,Potency,[4],inactive
same,Potency,[5],inactive
COC(=O)c1cccc(Cl)c1,Potency,[2],inactive
same,Potency,[4],inactive
same,Potency,[5],inactive
C=CC(=O)CCCCC,Potency,[1],inactive
same,Potency,[2],inactive
same,Potency,[3],inactive
same,Potency,[4],inactive
same,Potency,[5],inactive
CCCC(=O)OC/C=C(\C)CCC=C(C)C,Potency,[1],inactive
same,Potency,[5],inactive
CCO[Si](CC)(OCC)OCC,Potency,[1],inactive
same,Potency,[3],inactive
same,Potency,[4],inactive
same,Potency,[5],7.1 µM (active)
Cc1c(N)cccc1Cl,Potency,[1],inactive
same,Potency,[3],11.3 µM (active)
same,Potency,[4],inactive
same,Potency,[5],inactive
CC1(C)CC(OC(=O)CCCCCCCCC(=O)OC2CC(C)(C)NC(C)(C)C2)CC(C)(C)N1,"activity change, negative = inhibition",[2],-10.9% [at 23.6 µM]
same,"activity change, negative = inhibition",[3],-5.32% [at 23.6 µM]
same,"activity change, negative = inhibition",[4],-0.993% [at 15.8 µM]
CCCc1ccc(O)cc1,Potency,[3],44.8 µM (active)
same,Potency,[4],inactive
same,Potency,[5],inactive
CCN1CCCC1CN (stereo not given),Potency,[2],inactive
same,Potency,[3],inactive
same,Potency,[4],inactive
same,Potency,[5],inactive
CC(=O)OC(C)=O,Potency,[1],72.3 µM (active)
same,Potency,[2],inactive
same,Potency,[3],inactive
same,Potency,[4],inactive
same,Potency,[5],inactive
O/N=C/C=N/O,Potency,[1],inactive
same,Potency,[2],inactive
same,Potency,[3],inactive
same,Potency,[4],inactive
same,Potency,[5],inactive
COC(=O)c1cc(Cl)cc(Cl)c1,Potency,[1],inactive
same,Potency,[2],inactive
same,Potency,[4],inactive
same,Potency,[5],inactive

# Source: PubChem BioAssay (Tox21)
